PubChem BioAssay (Tox21)
Records with an inconclusive call do not appear. Calls of active or inactive are those of the source. Calls follow the shape of the full dose curve.

What was measured:
[1] = target: Acetylcholinesterase (Homo sapiens) (UniProt P22303); test: Acetylcholinesterase (AChE) small molecule antagonists: colormetric cell-based qHTS assay (AID 1347395); also: nearly all actives have a fitted effect of over 30% in size
In short: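 Colorimetric readout: DTNB quantifies thiocholine from acetylthiocholine hydrolysed by endogenous AChE of SH-SY5Y cells (2,000/well, plated overnight). Compound pretreatment 30 min, substrate incubation 90 min, both 37 C.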

[2] = target: Acetylcholinesterase (Homo sapiens) (UniProt P22303); test: Acetylcholinesterase (AChE) small molecule antagonists: enzyme-based qHTS assay (AID 1347397); settings: Potency: AChE enzyme activity inhibition; outcome: AChE enzyme activity inhibition; also: nearly all actives have a fitted effect of over 55% in size
In short: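 rhAChE 50 mU/mL (dispensed) + cpd or DMSO, 30 min RT; add DTNB/acetylthiocholine cocktail, 10 min RT; colorimetric thiocholine readout. qHTS, 1536-well format.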

[3] = target: Acetylcholinesterase (Homo sapiens) (UniProt P22303); test: Acetylcholinesterase (AChE) small molecule antagonists: fluorescence cell-based qHTS assay (AID 1347398); settings: Potency: AChE activity; outcome: AChE activity; also: nearly all actives have a fitted effect of over 50% in size
In short: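 Read-out is Thiolite Green fluorescence at Ex/Em = 490/520 nm, formed by reaction with thiocholine released when cellular AChE in SH-SY5Y cells hydrolyzes acetylthiocholine. Compounds were preincubated 30 min at 37 C before substrate.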

[4] = target: Acetylcholinesterase (Homo sapiens) (UniProt P22303); test: Acetylcholinesterase (AChE) small molecule antagonists: enzyme-based qHTS assay with human liver microsomes (AID 1347399); settings: Potency: qHTS inhibition; outcome: qHTS inhibition; also: nearly all actives have a fitted effect of over 60% in size
In short: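 Recombinant human AChE (50 mU/mL in the enzyme mix) and human liver microsomes (0.25 mg/mL final) were preincubated with compound and NADPH (0.25 mg/mL final) for 30 min at 37 C. Acetylthiocholine/DTNB was then added; thiocholine was read colorimetrically after 10 min at room temperature.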

Measured: Potency

Chain of Acetylcholinesterase (Homo sapiens) (P22303 whole entry, looked up): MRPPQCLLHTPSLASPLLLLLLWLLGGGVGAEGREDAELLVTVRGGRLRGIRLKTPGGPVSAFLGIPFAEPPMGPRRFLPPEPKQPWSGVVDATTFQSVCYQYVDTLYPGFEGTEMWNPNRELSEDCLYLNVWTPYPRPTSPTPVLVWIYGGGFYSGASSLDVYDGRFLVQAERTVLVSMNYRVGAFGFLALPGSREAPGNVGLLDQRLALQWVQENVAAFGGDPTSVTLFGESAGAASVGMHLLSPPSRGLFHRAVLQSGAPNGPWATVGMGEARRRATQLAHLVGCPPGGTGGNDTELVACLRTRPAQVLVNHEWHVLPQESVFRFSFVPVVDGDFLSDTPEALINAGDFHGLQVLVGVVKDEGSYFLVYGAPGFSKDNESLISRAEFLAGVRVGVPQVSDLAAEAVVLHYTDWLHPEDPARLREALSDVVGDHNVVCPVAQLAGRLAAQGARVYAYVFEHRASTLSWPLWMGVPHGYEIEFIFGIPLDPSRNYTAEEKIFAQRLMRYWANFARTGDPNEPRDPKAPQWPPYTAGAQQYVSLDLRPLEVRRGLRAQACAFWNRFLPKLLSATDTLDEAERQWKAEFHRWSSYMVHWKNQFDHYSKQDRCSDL

CCCOC(OCCC)OCCC
inactive: all assays above

NC(=O)c1ccncc1
inactive: all assays above

Cc1ccc2c(Br)cc(Br)c(O)c2n1
inactive: all assays above

FC(F)(F)C(F)(F)C(F)(F)C(F)(F)C(F)(F)C(F)(F)CCI
inactive: all assays above
